# Measurements published in PubChem BioAssay (Tox21).
# Several values for one entry are separate records, joined by “and”; a condition that tells them apart may be missing. Identical values can stand only once. Values without a mark were called inactive. Results filed as inconclusive are left out. Entries that show only a call come without a potency. Activity calls are given as the source filed them. Unless noted, the call rests on the fitted dose curve.
# How the values were obtained:
# [1] = Nuclear factor erythroid 2-related factor 2/antioxidant responsive element (Nrf2/ARE) small molecule agonists: luciferase reporter gene qHTS assay in human keratinocytes (AID 1919969); further: nearly all actives have a fitted effect of over 35% in size; further: potency means the concentration at half of the fitted maximal effect
# [2] = target: Gonadotropin-releasing hormone receptor (Homo sapiens) (UniProt P30968); experiment: Human gonadotropin-releasing hormone receptor (GnRHR) small molecule agonists, calcium flux assay in GnRHR-HEK293 cells (AID 1920063); further: nearly all actives have a fitted effect of over 35% in size; further: potency means the concentration at half of the fitted maximal effect
# Chain of Gonadotropin-releasing hormone receptor (Homo sapiens) (P30968 whole entry, looked up): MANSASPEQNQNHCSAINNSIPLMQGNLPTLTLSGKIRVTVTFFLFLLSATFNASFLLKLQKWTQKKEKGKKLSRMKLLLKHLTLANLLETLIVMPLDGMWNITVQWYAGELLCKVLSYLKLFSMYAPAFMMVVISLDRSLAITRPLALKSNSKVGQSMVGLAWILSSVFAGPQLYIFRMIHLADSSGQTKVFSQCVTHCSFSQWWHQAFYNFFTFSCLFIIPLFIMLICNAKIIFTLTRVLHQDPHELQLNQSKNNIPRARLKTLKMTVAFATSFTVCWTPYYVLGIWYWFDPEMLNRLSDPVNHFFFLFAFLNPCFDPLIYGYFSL
# Outline: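 Agonist mode: compounds at 15 concentrations, in triplicate, went onto calcium dye-loaded GnRHR-HEK293 cells. Intracellular calcium was then followed as 480/540 nm fluorescence at 1 s intervals over 3 min.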
# [3] = p53 small molecule agonists, cell-based qHTS assay with human liver microsomes (AID 1963577)
# Outline: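 Compounds act here after metabolic activation: human liver microsomes and NADPH, both at 0.5 mg/mL final, were co-added to p53RE-bla cells. Incubation ran 16 h at 37 C, followed by LiveBLAzer detection.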
# [4] = p53 small molecule agonists, cell-based qHTS assay with human liver microsomes: qHTS cell viability counter screen (AID 1963579); further: nearly all actives have a fitted effect of over 45% in size
# Outline: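 Cells carrying the p53 response-element beta-lactamase reporter are treated for 16 h at 37 C with test compounds in the presence of human liver microsomes and NADPH (both 0.5 mg/mL final); ATP-based CellTiter-Glo luminescence then reports viability.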
# [5] = p53 small molecule agonists, cell-based qHTS assay with rat liver microsomes: qHTS cell viability counter screen (AID 1963580); further: nearly all actives have a fitted effect of over 45% in size
# Outline: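 Luminescent ATP readout (CellTiter-Glo, 30 min at room temperature) reports viability of p53RE-bla HCT-116 cells after 16 h at 37 C with test compounds under metabolic activation by rat liver microsomes and NADPH at 0.5 mg/mL final each.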
# [6] = target: 5-hydroxytryptamine receptor 2A (Homo sapiens) (UniProt P28223); experiment: 5-hydroxytryptamine receptor 2A (HTR2A) small molecule agonists, cell-based qHTS assay (AID 1963587); further: nearly all actives have a fitted effect of over 30% in size; further: potency means the concentration at half of the fitted maximal effect
# Chain of 5-hydroxytryptamine receptor 2A (Homo sapiens) (P28223 whole entry, looked up): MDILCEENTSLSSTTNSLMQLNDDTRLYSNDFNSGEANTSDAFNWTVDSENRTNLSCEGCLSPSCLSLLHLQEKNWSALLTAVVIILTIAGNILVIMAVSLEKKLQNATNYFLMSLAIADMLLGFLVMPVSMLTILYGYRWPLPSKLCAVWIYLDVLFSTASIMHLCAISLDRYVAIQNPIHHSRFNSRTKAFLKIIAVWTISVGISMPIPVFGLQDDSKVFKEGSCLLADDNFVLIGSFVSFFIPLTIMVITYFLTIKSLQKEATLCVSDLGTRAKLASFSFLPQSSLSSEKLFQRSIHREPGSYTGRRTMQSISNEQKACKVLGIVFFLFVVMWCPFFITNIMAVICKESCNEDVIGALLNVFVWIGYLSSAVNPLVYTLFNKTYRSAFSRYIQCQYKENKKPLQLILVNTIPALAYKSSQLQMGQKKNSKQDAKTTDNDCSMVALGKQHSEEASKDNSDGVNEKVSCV
# Outline: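 HTR2A-CHO cells, plated 18 h at 37 C/5% CO2, dye-loaded 1 h at 37 C; compounds in DMSO added by pin tool (agonist mode). Intracellular calcium flux read as kinetic fluorescence on FDSS over 2 min at 1 s intervals.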
# [7] = target: Muscarinic acetylcholine receptor M1 (Homo sapiens) (UniProt P11229); experiment: Cholinergic receptor muscarinic 1 (CHRM1) small molecule antagonists, cell-based qHTS assay (AID 1963588); further: nearly all actives have a fitted effect of over 40% in size; further: potency means the concentration at half of the fitted maximal effect
# Chain of Muscarinic acetylcholine receptor M1 (Homo sapiens) (P11229 whole entry, looked up): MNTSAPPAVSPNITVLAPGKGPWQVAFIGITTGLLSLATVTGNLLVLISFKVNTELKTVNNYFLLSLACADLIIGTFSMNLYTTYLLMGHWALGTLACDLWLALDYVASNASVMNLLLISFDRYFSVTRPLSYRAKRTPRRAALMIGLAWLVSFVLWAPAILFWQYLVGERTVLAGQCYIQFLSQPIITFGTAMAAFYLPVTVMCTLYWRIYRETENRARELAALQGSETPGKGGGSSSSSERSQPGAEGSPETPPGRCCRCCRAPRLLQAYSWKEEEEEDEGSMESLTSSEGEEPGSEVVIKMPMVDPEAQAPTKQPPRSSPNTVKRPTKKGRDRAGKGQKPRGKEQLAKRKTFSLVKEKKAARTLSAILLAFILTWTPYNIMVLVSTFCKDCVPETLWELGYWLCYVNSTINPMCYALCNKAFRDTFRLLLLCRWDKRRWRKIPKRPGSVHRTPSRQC
# Outline: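 Compounds were tested at 15 concentrations in three independent runs. Dye-loaded CHRM1-CHO cells were exposed 5 min at room temperature before stimulation by acetylcholine added at 50nM. Intracellular calcium was read kinetically on FDSS for 3 min.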
# [8] = target: Beta-2 adrenergic receptor (Homo sapiens) (UniProt P07550); experiment: Adrenergic beta2 receptor (ADRB2) small molecule antagonists, cell-based qHTS assay (AID 1963592); further: series mostly up to about 92 µM; nearly all actives have a fitted effect of over 50% in size
# Chain of Beta-2 adrenergic receptor (Homo sapiens) (P07550 whole entry, looked up): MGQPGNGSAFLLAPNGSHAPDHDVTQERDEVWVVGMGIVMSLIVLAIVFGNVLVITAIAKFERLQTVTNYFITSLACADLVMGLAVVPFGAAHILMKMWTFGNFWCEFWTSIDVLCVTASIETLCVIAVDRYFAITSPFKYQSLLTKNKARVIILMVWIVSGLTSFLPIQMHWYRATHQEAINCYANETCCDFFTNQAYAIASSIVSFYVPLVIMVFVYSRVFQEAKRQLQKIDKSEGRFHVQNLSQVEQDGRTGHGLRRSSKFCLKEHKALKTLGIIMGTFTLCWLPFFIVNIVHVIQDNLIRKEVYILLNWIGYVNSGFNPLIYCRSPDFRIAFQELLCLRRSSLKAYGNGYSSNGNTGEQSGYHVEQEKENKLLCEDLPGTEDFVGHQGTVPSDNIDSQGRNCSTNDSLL
# Outline: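 Assay format: CHO-ADRB2 cells, 18-20hr seeding at 37C/5% CO2, then compound plus 1nM isoproterenol agonist mix for 0.5hr RT. Homogeneous time-resolved fluorescence cAMP detection after 1hr, expressed as 665/615 nm ratio.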
# [9] = target: Beta-2 adrenergic receptor (Homo sapiens) (UniProt P07550); experiment: Adrenergic beta2 receptor (ADRB2) small molecule agonists, cell-based qHTS assay (AID 1963593);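 further: CHO cells stably overexpressing human ADRB2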
# Outline: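 CHO cells stably over-expressing ADRB2 were plated overnight at 37C, then dosed with compounds plus a stimulation mix containing 100uM IBMX and 25uM Ro-20-1724 for 0.5hr at room temperature. cAMP was measured by HTRF competition, 1hr.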
# [10] = G protein-coupled receptor (GPCR) small molecule agonists, calcium flux assay: HEK293 wild type cell line counter screen (AID 1920065); further: potency means the concentration at half of the fitted maximal effect
# Outline: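 Calcium flux counter screen: compound added in agonist mode at 15 concentrations in triplicate to dye-loaded parental HEK293 cells. Fluorescence (480/540) read kinetically for 3 min; ATP served as positive control.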
# [11] = p53 small molecule agonists, cell-based qHTS assay: qHTS cell viability counter screen (AID 1963581); further: nearly all actives have a fitted effect of over 45% in size
# Outline: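 Counter screen read by CellTiter-Glo luminescence (ATP content, 30 min at room temperature), run in the same wells as the beta-lactamase reporter read. HCT-116 p53RE-bla cells saw compounds for 16 h at 37 C.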
# [12] = cAMP Responsive Elements (CRE) small molecule agonists, cell-based qHTS assay (AID 1963590)
# Outline: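 Agonist mode: compound added to CRE-bla HEK 293T cells (2,000/well, 18 h after plating) for 3 h at 37 C/5% CO2. Reporter activity detected via FRET beta-lactamase substrate, 2 h room-temperature loading.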
# [13] = cAMP Responsive Elements (CRE) small molecule antagonists, cell-based qHTS assay (AID 1963591; active means well fitted inhibition curve with a large enough effect in the signal ratio in the repeat runs, not every such curve was filed as active; the % refers to the signal ratio)
# Outline: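 Antagonist mode: compounds are added alongside the adenylyl cyclase activator NKH477 (0.25 uM final) to CRE-bla HEK293T cells for 3 h. LiveBLAzer FRET substrate, 2 h at room temperature, reports bla expression.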
# [14] = target: D(2) dopamine receptor (Homo sapiens) (UniProt P14416); experiment: Dopamine D2 receptor (DRD2) small molecule agonists, cell-based qHTS assay (AID 1963594); further: nearly all actives have a fitted effect of over 35% in size
# Chain of D(2) dopamine receptor (Homo sapiens) (P14416 whole entry, looked up): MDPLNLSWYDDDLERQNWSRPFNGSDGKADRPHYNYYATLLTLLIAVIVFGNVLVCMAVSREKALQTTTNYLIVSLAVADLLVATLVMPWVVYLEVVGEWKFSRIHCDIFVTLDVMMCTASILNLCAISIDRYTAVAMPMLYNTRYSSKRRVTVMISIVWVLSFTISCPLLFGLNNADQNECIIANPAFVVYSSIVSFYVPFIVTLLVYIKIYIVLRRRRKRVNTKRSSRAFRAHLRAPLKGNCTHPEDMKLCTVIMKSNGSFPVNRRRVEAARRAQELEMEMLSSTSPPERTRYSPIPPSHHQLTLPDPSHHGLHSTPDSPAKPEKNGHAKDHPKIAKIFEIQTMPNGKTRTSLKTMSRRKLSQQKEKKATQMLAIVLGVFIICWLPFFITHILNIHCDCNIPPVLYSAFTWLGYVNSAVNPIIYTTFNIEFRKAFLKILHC
# Outline: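 HEK293 cells stably expressing DRD2 were cultured 24 h at 37 C, then given Ro20-1724 (0.1 mM final) and compounds for 10 min at room temperature. NKH477 (200nM) was then added for 30 min. cAMP was read by HTRF.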
# [15] = target: D(2) dopamine receptor (Homo sapiens) (UniProt P14416); experiment: Dopamine D2 receptor (DRD2) small molecule antagonists, cell-based qHTS assay (AID 1963595; active means well fitted inhibition curve with a large enough effect in the signal ratio in the repeat runs, with a control signal flat; the % refers to the signal ratio)
# Outline: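 Antagonism was scored as restored cAMP in HEK293-DRD2 cells. These cells were stimulated with 200 nM NKH477 and 12 nM quinpirole for 30 min at room temperature, in the presence of 0.1 mM Ro20-1724.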
# [16] = target: KiSS-1 receptor (Homo sapiens) (UniProt Q969F8); experiment: Human kisspeptin (KISS1R) small molecule agonists, calcium flux assay in KISS1R-HEK293 cells (AID 1920064; active means well fitted activation curve with a large enough effect in the repeat runs)
# Chain of KiSS-1 receptor (Homo sapiens) (Q969F8 whole entry, looked up): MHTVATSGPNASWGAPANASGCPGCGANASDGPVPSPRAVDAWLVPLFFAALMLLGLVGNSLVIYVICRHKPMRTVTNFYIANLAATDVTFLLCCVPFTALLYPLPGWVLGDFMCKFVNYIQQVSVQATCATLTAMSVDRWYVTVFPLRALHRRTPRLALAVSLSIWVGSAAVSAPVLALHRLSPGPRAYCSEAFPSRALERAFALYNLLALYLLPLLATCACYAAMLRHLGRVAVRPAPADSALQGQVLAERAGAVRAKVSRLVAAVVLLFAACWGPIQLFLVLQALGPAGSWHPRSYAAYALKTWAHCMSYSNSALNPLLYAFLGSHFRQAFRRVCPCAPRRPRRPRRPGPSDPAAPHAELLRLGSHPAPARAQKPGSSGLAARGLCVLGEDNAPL
# Outline: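 Agonist mode: intracellular calcium rise tracked at 1 s intervals over 3 min (480/540 nm) immediately after compound addition to dye-loaded KISS1R-HEK293 stable cells. Each compound tested at 15 concentrations in triplicate.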
# [17] = p53 small molecule agonists, cell-based qHTS assay with rat liver microsomes (AID 1963578)
# Outline: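 Read-out is beta-lactamase reporter fluorescence (LiveBLAzer, 2 h, room temperature, dark) in p53RE-bla cells treated 16 h at 37 C with compound, rat liver microsomes and NADPH, both 0.5 mg/mL final.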
# [18] = p53 small molecule agonists, cell-based qHTS assay (AID 1963582; active means well fitted activation curve with a large enough effect in the signal ratio in the repeat runs, not every such curve was filed as active; the % refers to the signal ratio)
# Outline: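 Read-out is beta-lactamase FRET fluorescence after 2 h at room temperature with LiveBLAzer B/G substrate. p53 response element-bla cells were treated 16 h at 37 C with compounds in DMSO, added 5 h after seeding.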
# [19] = target: Muscarinic acetylcholine receptor M1 (Homo sapiens) (UniProt P11229); experiment: Cholinergic receptor muscarinic 1 (CHRM1) small molecule agonists, cell-based qHTS assay (AID 1963589); further: nearly all actives have a fitted effect of over 35% in size; further: potency means the concentration at half of the fitted maximal effect
# Outline: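 Agonist-mode calcium-flux screen: compounds at 15 concentrations, three independent runs, were pin-transferred onto dye-loaded human CHRM1-CHO cells. Fluorescence was then recorded kinetically every second over minutes.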
# [20] = target: 5-hydroxytryptamine receptor 2A (Homo sapiens) (UniProt P28223); experiment: 5-hydroxytryptamine receptor 2A (HTR2A) small molecule antagonists, cell-based qHTS assay (AID 1963586); further: nearly all actives have a fitted effect of over 45% in size
# Outline: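 CHO cells stably expressing human HTR2A were plated for 18 h at 37 C, then loaded with calcium dye for 1 h. Compounds were preincubated 5 min at room temperature before DOI (4 nM solution) was added. Kinetic fluorescence was read for 3 min.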
smiles,measurement,setting,value
Nc1ccc2c(c1)CN1C(=O)c3ccccc3C1=N2,Potency,[1],0.13 µM (active)
same,Potency,[2],6.57 µM (active)
same,activation,[3],5.53% [at 13.5 µM]
same,"activity change, negative = cytotoxicity",[4],-28.3% [at 13.5 µM]
same,"activity change, negative = cytotoxicity",[5],-20.3% [at 13.5 µM]
same,Potency,[6],10.4 µM (active)
same,"activity, negative = inhibition",[7],0.434% [at 12.6 µM]
same,"activity change, negative = inhibition",[8],-18.2% [at 19 µM]
same,activation,[9],25.8% [at 19 µM]
CCc1oc2ccccc2c1C(=O)c1cc(Br)c(O)c(Br)c1,Potency,[1],inactive
same,Potency,[2],inactive
same,Potency,[10],inactive
same,Potency,[11],inactive
same,Potency,[12],inactive
same,Potency,[13],inactive
same,Potency,[8],inactive
same,Potency,[14],inactive
same,Potency,[15],inactive
CCC(C)(C)c1cc(O)c(C(C)(C)CC)cc1O,Potency,[1],4.86 µM (active)
same,Potency,[16],inactive
same,Potency,[10],inactive
same,Potency,[3],inactive
same,Potency,[17],inactive
same,Potency,[4],inactive
same,Potency,[5],inactive
same,Potency,[11],inactive
same,Potency,[18],inactive
same,Potency,[6],4.9 µM (active)
same,Potency,[7],inactive
same,Potency,[19],inactive
same,Potency,[12],inactive
same,Potency,[13],inactive
same,Potency,[8],inactive
same,Potency,[9],inactive
same,Potency,[14],inactive
same,Potency,[15],inactive
CC(=O)Oc1ccc([N+](=O)[O-])cc1CCl,Potency,[1],27.3 µM (active)
same,Potency,[2],inactive
same,Potency,[3],inactive
same,Potency,[17],inactive
same,Potency,[4],inactive
same,Potency,[5],inactive
same,Potency,[11],inactive
same,Potency,[18],inactive
same,Potency,[20],inactive
same,Potency,[6],inactive
same,Potency,[7],inactive
same,Potency,[19],inactive
same,Potency,[12],inactive
same,Potency,[9],inactive
same,Potency,[14],inactive
same,Potency,[15],inactive
CC1=C(/C=C/C(C)=C/C=C/C(C)=C/C=O)C(C)(C)CCC1,Potency,[1],27.1 µM (active)
same,Potency,[2],inactive
same,Potency,[3],inactive
same,Potency,[17],inactive
same,Potency,[20],inactive
same,Potency,[6],inactive
same,Potency,[7],inactive
same,Potency,[19],inactive
same,Potency,[9],inactive
same,Potency,[14],inactive
same,Potency,[15],inactive
c1cc(N(CC2CO2)CC2CO2)ccc1OCC1CO1 (stereo not drawn),Potency,[1],27.3 µM (active) and 24.3 µM (active)
same,Potency,[2],inactive
same,Potency,[10],inactive
same,Potency,[4],inactive
same,Potency,[5],inactive
same,Potency,[20],inactive
same,Potency,[6],inactive
same,Potency,[7],inactive
same,Potency,[19],inactive
same,Potency,[8],inactive
same,Potency,[14],inactive
same,Potency,[15],inactive
CC(C)(C)c1cc(O)c(C(C)(C)C)cc1O,Potency,[1],15.4 µM (active)
same,Potency,[2],5.49 µM (active)
same,Potency,[10],34.7 µM (active)
same,Potency,[17],inactive
same,Potency,[4],inactive
same,Potency,[5],inactive
same,Potency,[11],inactive
same,Potency,[6],1.1 µM (active)
same,Potency,[7],18.8 µM (active)
same,Potency,[19],11 µM (active)
same,Potency,[12],inactive
same,Potency,[13],inactive
same,Potency,[8],inactive
same,Potency,[9],inactive
same,Potency,[14],inactive
same,Potency,[15],inactive
CN[C@H]1CC[C@@H](c2ccc(Cl)c(Cl)c2)c2ccccc21,Potency,[1],inactive
same,Potency,[16],inactive
same,Potency,[10],inactive
same,Potency,[3],inactive
same,Potency,[17],inactive
same,Potency,[4],inactive
same,Potency,[5],inactive
same,Potency,[11],inactive
same,Potency,[18],inactive
same,Potency,[13],inactive
same,Potency,[8],inactive
same,Potency,[14],inactive
